Screens deposited in PubChem by National Center for Advancing Translational Sciences (NCATS).
BAZ2B block: blocks human BAZ2B; Q9UIF8; AlphaScreen BAZ2B-H3K14Ac peptide displacement; Potency, µM (series often up to 114 µM), usual class: inhibitors; hit rate 4.4% among 360,000; AID 504333; note: nearly all actives have a fitted effect of over 60% in size
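Compounds, titrated to a top concentration of 110 uM, were incubated 30 min at room temperature with preformed BAZ2B/acetyl-K14 H3 peptide complex (50 nM each). Proximity signal was measured by AlphaScreen after 20 min with beads.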
JMJD2A Tudor: JMJD2A Tudor domain (human) inhibition; AlphaScreen JMJD2A-Tudor / H3K4me3 peptide binding; Potency, µM (series often up to 114 µM), actives largely listed as inhibitors; hit rate 4.4% among 390,000; AID 504339; note: nearly all actives have a fitted effect of over 50% in size
L3MBTL1 inh: blocks human L3MBTL1; hit rate 0.66% among 230,000; Potency, µM (highest dose often 57.1 µM), actives largely listed as inhibitors; AlphaScreen L3MBTL1–H3K9me1 peptide binding; AID 485360; note: nearly all actives have a fitted effect of over 60% in size
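L3MBTL1 (50 nM) pre-complexed 30 min with biotinylated H3(1-15)K9me1 peptide (75 nM), then compounds added for 30 min at room temperature; AlphaScreen streptavidin donor/nickel chelate acceptor beads (10 ug/mL final) read after 30 min dark incubation.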
HP1b chromo inh: blocks HP1-beta chromodomain binding to methylated histone tails. Potency, µM (top dose mostly 114 µM), hits mostly inhibitors. hit rate 0.56% among 390,000. P83916. AlphaScreen HP1-beta / biotin-H3K9me3 peptide binding. AID 540317; note: nearly all actives have a fitted effect of over 70% in size
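AlphaScreen: HP1-beta (50 nM) preformed 30 min with biotin-H3(1-18)K9me3 peptide (50 nM) in PBS pH 7.4, 0.01% Tween-20. Compound added for 30 min at RT, then streptavidin donor/nickel chelate acceptor beads (10 ug/mL) for 30 min.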
G9a block: blocks human histone lysine methyltransferase G9a; G9a H3K9 monomethylation, AlphaScreen, 2 h; hit rate 8.8% among 350,000; AID 504332; Q96KQ7; Potency, µM (titrated, usually from 102 µM), hits mostly inhibitors; note: nearly all actives have a fitted effect of over 75% in size
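Chemiluminescent proximity detection of H3K9 monomethylation, read after 10 min bead incubation in the dark. Reaction: 20 nM G9a, 500 nM biotin-H3K9 peptide, 20 uM SAM cofactor, 2 h, room temperature, following 15 min enzyme-compound preincubation.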
GLS inh: blocks human kidney-isoform glutaminase activity | GLS enzymatic activity, qHTS titration | Potency, µM (top dose mostly 45.5 µM), actives largely listed as inhibitors | hit rate 0.21% among 410,000 | AID 624170
Target sequence (O94925 whole entry, looked up, canonical isoform): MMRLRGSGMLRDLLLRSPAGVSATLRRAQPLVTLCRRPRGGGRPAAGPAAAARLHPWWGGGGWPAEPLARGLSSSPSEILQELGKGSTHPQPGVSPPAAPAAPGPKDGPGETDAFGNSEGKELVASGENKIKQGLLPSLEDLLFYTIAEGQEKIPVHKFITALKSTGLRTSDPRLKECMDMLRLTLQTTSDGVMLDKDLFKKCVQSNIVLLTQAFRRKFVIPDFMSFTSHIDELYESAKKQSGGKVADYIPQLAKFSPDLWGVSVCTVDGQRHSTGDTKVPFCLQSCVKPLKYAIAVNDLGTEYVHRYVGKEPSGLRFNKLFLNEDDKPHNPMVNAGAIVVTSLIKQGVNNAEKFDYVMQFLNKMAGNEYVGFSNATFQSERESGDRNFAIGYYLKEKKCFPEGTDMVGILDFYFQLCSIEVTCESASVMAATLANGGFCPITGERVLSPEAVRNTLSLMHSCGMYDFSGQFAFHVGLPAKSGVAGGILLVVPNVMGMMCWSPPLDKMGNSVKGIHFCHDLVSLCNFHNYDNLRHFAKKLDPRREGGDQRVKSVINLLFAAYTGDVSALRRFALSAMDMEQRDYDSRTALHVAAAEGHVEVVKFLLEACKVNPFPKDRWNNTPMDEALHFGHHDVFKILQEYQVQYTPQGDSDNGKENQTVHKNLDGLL
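Coupled fluorescence readout: glutamate oxidase/HRP/Amplex Red detect glutamate formed by hKGA from L-glutamine (1 mM solution added). Buffer 45 mM KH2PO4 pH 8.2, 0.02% Tween-20; reads at t0 and 30 min RT.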
Numbers stand for hits; 0 = inactive; ? = inconclusive; - = no result given; [ ] = remark or other dose. Rows were chosen to be rich in hits. Some 10% of all compounds tested hit in one or more screens of this group. Calls come from the whole dose curve; as a rule, active = well fitted curve in the direction sought with a large enough effect; inconclusive = small, poorly fitted or top-dose-only effect, or another doubt; inactive = no such curve, though single readings can be large; an effect the other way counts as inactive or inconclusive.

SMILES | BAZ2B block | JMJD2A Tudor | L3MBTL1 inh | HP1b chromo inh | G9a block | GLS inh
C/C(=N\NC(=O)c1ccc(N(C)C)cc1)c1cccnc1 | ? | 0 | - | 0 | 25µM | 0
C/C(=N\O)C(=O)NCCCNCCCN(C)C | 0 | 0 | - | 0 | ? | 0
Nn1cc(-c2ccccc2)nc1SCC(=O)N1CCN(S(=O)(=O)c2ccccc2)CC1 | ? | 0 | 0 | 0 | 25µM | 0
CCCn1cc(SCC(=O)Nc2cc(C)on2)c2ccccc21 | 0 | 0 | - | 0 | 0 | 0
C=CCc1ccccc1OCCCCN1CCCC1 | 50µM | 10µM | - | ? | ? | 0
O=C(CN1CCN(c2ccc(O)cc2)CC1)Nc1cc(S(=O)(=O)N2CCCCC2)ccc1Cl | - | ? | 0 | 50µM | 7.9µM | 0
CC1=C(c2ccc(C)c(C)c2)S(=O)(=O)N=C1N1CCN(c2cccc(C(F)(F)F)c2)CC1 | 0 | 0 | - | 0 | 0 | 0
CC(OCC(O)CN1CCN(S(=O)(=O)c2ccc(Cl)cc2)CC1)c1ccc(Cl)cc1 (stereo unspecified) | - | - | - | - | - | 0
CCCCNC(=S)NC(=O)c1ccc([N+](=O)[O-])cc1 | 50µM | ? | 0 | 0 | - | 0
COCCn1nnnc1C(c1ccc(Cl)cc1)N1CCSCC1 (stereo unspecified) | ? | 0 | 0 | 0 | 50µM | 0
COc1ccc(N2CCN(C(=O)CSc3nc(C)cs3)CC2)cc1 | 0 | 0 | 0 | 0 | 44.7µM | 0
CCOc1ccccc1CNC(=O)C(CC)n1nc(C)c2c(C)n(-c3ccccc3)nc2c1=O (stereo unspecified) | 0 | 0 | - | 0 | 0 | 0
Nc1ncnc2c1nc(Cl)n2[C@@H]1O[C@H](CO)[C@@H](O)[C@@H]1O | - | 0 | - | 0 | - | -
Cc1ccc(NC(=O)c2ncn(CC(=O)N[C@H](C)c3cccc4ccccc34)n2)cc1C | - | 0 | 0 | 0 | - | 0
O=C1CC(=O)c2c1cccc2[N+](=O)[O-] | 50.1µM | - | - | - | 10µM | -
O=S(=O)(c1ccccc1)N1CCN(Cc2cccc(Cl)c2)CC1 | 32µM | 8.9µM | - | 0 | ? | 0
CC(NC(=O)Cn1cc(C(=O)C2CC2)c2ccccc21)c1ccccc1 (stereo unspecified) | 0 | 79.4µM | 0 | 0 | 0 | 0
O=C(c1ccc(Cl)c(S(=O)(=O)NCc2ccco2)c1)N1CCN(c2ccccc2F)CC1 | 0 | 56µM | - | 0 | 0 | 0
COc1ccc(OCc2nnc3n2N=C(c2ccc(OC)cc2)CS3)cc1 | 0 | ? | - | 0 | 50µM | 0
CCN(CC)C(=O)Cn1c(=O)nc(-c2ccccc2F)c2cc(Cl)ccc21 | 0 | 0 | - | 0 | 0 | 0
COc1cccc(NC(=O)C(C)(C)C)c1 | 0 | 0 | 0 | 0 | 3.2µM | 0
Nc1c(C(=O)O)sc2nc(-c3ccccc3)c3c(c12)CCCC3 | 0 | 0 | 0 | 0 | 6.3µM | 0
Cc1ccc(S(=O)(=O)N2CCN(c3nc(-c4cnccn4)nc4ccccc34)CC2)cc1 | - | 0 | - | 0 | - | -
CC(C)Oc1ccc(CNS(=O)(=O)c2ccc3c(c2)C(C)(C)C(=O)N3C)cc1 | 0 | 0 | - | 0 | 0 | 0
Cc1nc2cc(N)ccc2n1-c1ccccc1 | 0 | 35µM | 0 | ? | ? | 0
SMILES | BAZ2B block | JMJD2A Tudor | L3MBTL1 inh | HP1b chromo inh | G9a block | GLS inh
Cc1cccc2cc(/C=N/Nc3ccc(C(=O)O)cc3)c(Cl)nc12 | 50.1µM | ? | - | 0 | - | 0
COc1ccc(CC(=O)Nc2c(C(=O)Nc3ccccc3F)oc3ccccc23)cc1 | 0 | 0 | - | 0 | 0 | 0
O=C(NC(=S)N1CCCc2ccccc21)c1ccc(Br)cc1 | 0 | ? | 0 | 0 | 45µM | 0
CCCc1nnc(SCC(=O)N2CCCCC2C)n1CC1CCCO1 (stereo unspecified) | 0 | 0 | 0 | 0 | 0 | 0
Cc1noc(C)c1-c1nccc(NCc2cccs2)n1 | - | - | - | - | 0[0.501 µM] | -
Cc1[nH]c2ccccc2c1CCNS(=O)(=O)c1ccc(S(N)(=O)=O)cc1 | 0 | ? | - | 0 | 0 | 0
COC(=O)c1c(NC(=O)CCS(=O)(=O)c2ccccc2)sc2c1CCN(C)C2 | 0 | 0 | - | 0 | ? | 0
NC(=O)c1ccc(SCC(=O)OCC(=O)N2CCN(C(=O)c3ccco3)CC2)c([N+](=O)[O-])c1 | 0 | 0 | ? | 0 | 56.2µM | 0
Cc1ccc(N=C2S/C(=C\c3cn(CC(=O)O)c4ccccc34)C(=O)N2C)cc1 | ? | 0 | 0 | 0 | 79µM | 0
CSc1ccc(C(=S)N2CCCCCC2)cc1 | 0 | 0 | 0 | 0 | 32µM | 0
Cc1ccc(C2C(C#N)=C(N)SC(N)=C2C#N)o1 | - | - | 0 | - | 1.6µM | -
Cc1ccc(CNC(=O)CCc2nc3cccnc3n2Cc2ccccc2)cc1 | 0 | 0 | - | 0 | 0 | 0
Cc1ccccc1-c1nc(CS(=O)CC(=O)NCc2ccccc2)c(C)o1 (stereo unspecified) | 0 | 0 | - | 0 | 50.1µM | 0
CCN(CCCNC(=O)CSc1cc(=O)n(CC)c2ccccc12)c1cccc(C)c1 | 22µM | 32µM | - | ? | ? | 0
C=CCc1cccc(/C=N/NC(=O)CNc2ccccc2)c1O | 0 | 0 | - | 0 | 0 | 0
